Assay outcomes from PubChem.
Only a sample is shown.
TNAP Pi inh = inhibitors of human tissue-nonspecific alkaline phosphatase; inhibition, % at 20 µM; 21,000 tested, under 10 active; purified TNAP, pNPP, malachite green phosphate absorbance
Target sequence (P05186 whole entry, looked up): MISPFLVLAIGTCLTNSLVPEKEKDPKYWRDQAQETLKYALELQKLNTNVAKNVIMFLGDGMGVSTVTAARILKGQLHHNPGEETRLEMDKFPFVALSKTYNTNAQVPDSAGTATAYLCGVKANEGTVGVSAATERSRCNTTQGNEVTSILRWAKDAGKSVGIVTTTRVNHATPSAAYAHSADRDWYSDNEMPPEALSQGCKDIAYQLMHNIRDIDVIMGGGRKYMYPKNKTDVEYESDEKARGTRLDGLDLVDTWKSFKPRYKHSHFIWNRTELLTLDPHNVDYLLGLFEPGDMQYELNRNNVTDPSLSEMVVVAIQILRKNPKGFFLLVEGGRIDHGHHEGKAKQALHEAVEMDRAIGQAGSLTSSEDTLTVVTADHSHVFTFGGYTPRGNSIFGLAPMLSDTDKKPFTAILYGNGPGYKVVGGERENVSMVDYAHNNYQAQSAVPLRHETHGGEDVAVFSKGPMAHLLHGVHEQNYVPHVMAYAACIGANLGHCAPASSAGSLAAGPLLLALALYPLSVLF
TNAP pNPP inh = blocks human TNAP p-nitrophenol release; purified TNAP, pNPP hydrolysis, absorbance 405 nm; inhibition, % at 20 µM; AID 615; 21,000 tested, under 10 active
Each line names hits and unclear results; the compound was inactive in the other large screens.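 Rule for the calls: active = inhibition above 50% at the 20 µM single-dose screen; inactive = the rest.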

CC(C)c1ccc(-c2nnn(Cc3nc4ccccc4s3)n2)cc1	none
Cc1ccc2cc(CN(CC3CCCO3)C(=O)c3ccco3)c(=O)[nH]c2c1C (stereo unspecified)	none
COCCCn1c(C2CCCCC2)nc2oc3cc(OC)ccc3c(=O)c2c1=O	none
CN(C)c1ccc(CN(C)C2CCCCC2)cc1	none
COC(=O)c1ccccc1NC(=O)CSc1nnc(CNS(=O)(=O)c2ccc(C)cc2)n1C	none
O=C(NCCCN1CCCC1=O)c1cccc(C(F)(F)F)c1	none
CCOc1cc(NC(=O)C2CC2)c(OCC)cc1NC(=O)c1cccnc1	none
O=C(Nc1cccc(NS(=O)(=O)c2ccc(S(=O)(=O)NC3CC3)cc2)c1)c1ccccn1	none
O=C(Nc1ccn(-c2ccccc2)n1)c1ccc(S(=O)(=O)N2CCCCCC2)cc1	none
Cn1nnnc1SCCOc1ccc(C#N)cc1	none
CC(=O)c1ccc(N2CCN(C(=O)C3CCN(S(=O)(=O)Cc4ccccc4)CC3)CC2)cc1	none
COC(=O)c1ccccc1NC(=O)CN1CCN(C23CC4CC(CC(C4)C2)C3)CC1	none
O=C(NC(C(=O)c1ccccc1)N1CCCCC1)c1ccccc1 (stereo unspecified)	none
O=C(COC(=O)CCC(=O)c1ccc2c(c1)OCCO2)NCc1ccc2c(c1)OCO2	none
O=C(Cn1nc(Cl)nc1Cl)c1cc2ccccc2oc1=O	none
CN(c1ccccc1)C(c1ccc(F)cc1)c1nnnn1C1CCCC1 (stereo unspecified)	none
O=C1CC(=O)CC(c2ccccc2Cl)C1	none
CC(C)C[C@H](N)c1nnc(S(=O)(=O)Cc2ccc(F)cc2)o1	none
Cc1ccc(S(=O)(=O)NCCSc2nnnn2C)cc1	none
Cc1cc(C)n(-c2ccc(C(=O)C(C#N)c3nc4ccccc4n3C)cc2)n1 (stereo unspecified)	none
C=CCn1c(NCc2ccc(N(C)C)cc2)nc2ccccc21	none
CCC(=O)N1CCN(c2ccccc2NC(=O)COc2ccccc2Cl)CC1	none
CCOC(=O)CNC(=O)CSc1nc2nc(C)c(Br)cc2[nH]1	none
Cc1ccc(S(=O)(=O)Cn2nnnc2CN2CCCC3(CCCCC3)C2)cc1	none
COC(=O)Cc1cc(=O)[nH]c(/N=C(/NC(=O)c2ccccc2)Nc2ccccc2C)n1	none
COC(=O)C(C(=O)OC)C(C(C)C)C(C(=O)OC)C(=O)OC	none
CCOC(=O)Cn1c(CN(Cc2ccccc2)Cc2ccccc2)nc2c1c(=O)n(C)c(=O)n2C	none
CC1=NC(C(F)(F)F)(C(F)(F)F)C(C#N)=C(C)N1	none
CCNc1nc(Oc2ccccc2)nc(OC(C)C(=O)OCC)n1 (stereo unspecified)	none
COc1ccccc1NCCC(=O)OCC(=O)Nc1ccc(Cl)cn1	none
CC1CN(C2CCN(S(=O)(=O)Cc3ccccc3)CC2)CC(C)O1 (stereo unspecified)	none
COCCn1nnnc1C(c1ccc(Cl)cc1)N1CCSCC1 (stereo unspecified)	none
COc1ccc2c(c1)N(C)C(=O)CC(c1ccccc1)=N2	none
CCOC(=O)N1CCN(S(=O)(=O)c2cccc3ccc(C)nc23)CC1	none
CSc1ncc(Cl)c(C(=O)C(C#N)c2nc3c(C)cc(C)cc3c(=O)[nH]2)n1 (stereo unspecified)	none
CN(C)c1nc2n(c(=O)n1)C(C#N)CS2 (stereo unspecified)	none
COc1ccc(S(C)(=O)=O)cc1S(C)(=O)=O	none
Cc1cc(C)nc(SCc2nnc(SCC(=O)Nc3ccccc3C)n2Cc2ccco2)n1	none
O=C1c2cccnc2C(=O)N1Cc1ccc2c(c1)OCO2	none
Cc1ccc(S(=O)(=O)N2CCOCC2)cc1C(=O)NCc1cn2ccsc2n1	none
Cc1cccc(C)c1NC(=O)CSc1nnc(Cn2nnc(-c3ccccc3)n2)n1-c1ccccc1	none
Cc1ccc(N2C(=O)CC3(CC4C=CC3C4)C2=O)cc1 (stereo unspecified)	none
COc1ccc(OCc2nnc(SC(C)C(=O)Nc3nccs3)n2-c2ccccc2)cc1 (stereo unspecified)	none
O=C(CN(Cc1ccccc1F)C(=O)Cn1nnc(-c2cccs2)n1)NCC1CCCO1 (stereo unspecified)	none
Nc1ccc2[nH]ncc2c1	none
CC(C)C(c1nnnn1Cc1ccccc1)N1CCN(Cc2ccc3c(c2)OCO3)CC1 (stereo unspecified)	none
CCc1nc2ccccc2c(C(=O)OCC(=O)NCCCN2CCCC2=O)c1C	none
COc1ccc(-c2csc(/C(C#N)=C(\O)CSc3nccn3C)n2)cc1OC	none
COc1cc(C(=O)OCC(=O)Nc2c(F)c(F)c(F)c(F)c2F)cc(OC)c1OC	none
Cc1sc2nc(C3CC3)nc(NCCNS(C)(=O)=O)c2c1C	none
COc1ccc(-c2cc3nc4n(c(=O)c3s2)CCOC4)cc1	none
CCOC(=O)CSc1nc2c(c(=O)n(C)c(=O)n2C)n1CCCc1ccccc1	none
COc1c(Cl)ccc(Cl)c1C(=O)OCC(=O)O	none
O=C(CSc1n[nH]c(-c2ccccc2)n1)c1ccc(O)c(O)c1	none
CCOC(=O)CCSc1nnc(-c2cccnc2)n1-c1ccccc1OC	none
Cc1ccc(S(=O)(=O)N2CCSC2c2ccco2)cc1 (stereo unspecified)	none
N#CC1(c2ccccc2)CCC(=NO)CC1 (stereo unspecified)	none
Cc1cc(NC(=O)CCC2CCCC2)no1	none
O=C(NC1CCCCC1)c1ccc(CNc2ccccc2)o1	none
CCOc1ccc(C(C)(C)C)cc1S(=O)(=O)N1CCOCC1	none
C#CC(CC)(CC)NC(=O)c1c(C)noc1C	none
CCN(CC)c1ccc(-c2nc3cnccc3n2C)cc1	none
CC(NC(=O)CSc1ncccn1)c1ccccc1 (stereo unspecified)	none
Cn1c(-c2ccccc2)cc2c3no[n+]([O-])c3ccc21	none
CCCN1CCC(N(C)CCc2ccc(OC)c(OC)c2)CC1	none
CCOC(=O)NC1(NC2CCCCC2)Oc2ccccc2O1	none
